Assay outcomes as filed in PubChem.
Giardia kill: kills Giardia lamblia | Giardia lamblia trophozoite viability | activity change, % at 7.66 µM, hits read low | 340,000 tested, 0.15% active | AID 540267; in the data active means activity change below about -80%; inconclusive means between about -30% and that limit;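 further: parasites exposed to compound for two days anaerobically before the ATP read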
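Luminescent ATP signal served as the viability read-out, measured 15-30 min after adding ATP detection reagent to trophozoites that had been incubated with compounds for 48 hrs at 37 deg C anaerobically at 100 cells/well.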
TDP1 cell noCPT: qHTS for Inhibitors of human tyrosyl-DNA phosphodiesterase 1 (TDP1): qHTS in cells in absence of CPT; AID 686978, 2013; 420,000 tested, 15% active; DT40 Tdp1-/- hTDP1 cells, no CPT, ATP luminescence, 48 h; Potency, µM (highest dose often 46.2 µM), inactives show at the highest dose activity change, negative = growth inhibition, hits mostly inhibitors; further: potency means the concentration at half of the fitted maximal effect; nearly all actives have a fitted effect of over 55% in size
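Compound effects on proliferation are scored in DT40 Tdp1-/-;hTDP1 cells in the absence of CPT. ATP levels (CellTiter-Glo luminescence) are recorded after a ≥48 hr, 37 °C incubation.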
TDP1 cell CPT: growth inhibition of DT40 Tdp1-/-;hTDP1 cells with camptothecin (screen for TDP1 inhibitors); chicken DT40 Tdp1-/-;hTDP1 cells + 20 nM CPT, ATP luminescence, 48 h; Potency, µM (doses to about 46.2 µM), for inactives: at the highest dose activity change, negative = growth inhibition, usual class: inhibitors; 420,000 tested, 12% active; further: potency means the concentration at half of the fitted maximal effect; nearly all actives have a fitted effect of over 55% in size
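Cell growth measured by CellTiter-Glo luminescence after a minimum 48 h, 37 C compound exposure with 20 nM CPT in Tdp1-knockout DT40 cells stably expressing hTDP1, seeded 400/well; qHTS titration format.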
TDP1 block: TDP1 (human) enzyme inhibition; Q9NUW8; recombinant TDP1, AlphaScreen DNA substrate cleavage; Potency, µM (titrated, usually from 130 µM), for inactives: at the highest dose activity change, negative = inhibition, actives largely listed as inhibitors; 350,000 tested, 0.28% active; AID 485290; further: potency means the concentration at half of the fitted maximal effect; nearly all actives have a fitted effect of over 40% in size
Target sequence (Q9NUW8 whole entry, looked up): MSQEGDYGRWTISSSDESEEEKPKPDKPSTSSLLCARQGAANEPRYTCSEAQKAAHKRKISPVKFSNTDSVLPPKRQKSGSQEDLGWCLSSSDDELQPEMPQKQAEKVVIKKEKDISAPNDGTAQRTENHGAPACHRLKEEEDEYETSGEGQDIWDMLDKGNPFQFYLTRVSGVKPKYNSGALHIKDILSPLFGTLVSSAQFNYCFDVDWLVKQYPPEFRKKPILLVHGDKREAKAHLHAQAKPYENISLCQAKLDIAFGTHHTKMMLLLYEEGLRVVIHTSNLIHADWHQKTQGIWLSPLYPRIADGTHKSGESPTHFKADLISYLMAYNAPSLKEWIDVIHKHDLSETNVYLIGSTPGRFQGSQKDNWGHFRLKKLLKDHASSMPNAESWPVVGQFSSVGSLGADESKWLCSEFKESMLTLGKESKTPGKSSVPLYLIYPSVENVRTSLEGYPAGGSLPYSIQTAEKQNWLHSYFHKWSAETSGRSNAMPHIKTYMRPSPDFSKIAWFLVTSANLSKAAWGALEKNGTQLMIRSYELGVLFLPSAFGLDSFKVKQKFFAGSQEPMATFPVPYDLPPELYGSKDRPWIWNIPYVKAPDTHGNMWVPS
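Recombinant E. coli-expressed Tdp1 (1 nM) preincubated with compound 15 min at RT, then 5'-biotin/3'-phosphotyrosine-FITC DNA substrate (15 nM) added for 5 min. AlphaScreen beads (10 ug/ml) added, 10 min RT; tyrosine-FITC cleavage read as signal loss.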
IL1B secr inh: blocks inflammasome-driven IL-1 beta release; THP-1 LPS/ATP IL-1B secretion, AlphaLISA, 16 h; hits give low values; activity change, % at 57.5 µM; 360,000 tested, 4.7% active; AID 743279; in the data active means activity change below about -50%; inconclusive means mostly about -30% to -49%
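Secreted IL-1B measured by AlphaLISA bead assay after 16 h compound exposure of THP-1 cells; compounds (final up to 57.5 uM) added 1 h before LPS (250 ng/mL) and ATP (1.25 mM) stimulation; lower signal means less secretion.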
ELG1 repair inh: ELG1-dependent DNA repair inhibition; HEK293T ELG1-luciferase reporter, luminescence, 16 h; DNA damage induced by 5-fluorouridine; Potency, µM (top dose mostly 46.1 µM), inactives show top-dose activity change, negative = inhibition, hits mostly inhibitors; 330,000 tested, 2.3% active; further: potency means the concentration at half of the fitted maximal effect; nearly all actives have a fitted effect of over 55% in size
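Cells (2,000 per well) received 5-fluorouridine plus test compound or DMSO and were incubated 16 hr at 37 °C, 5% CO2. Luciferase activity was read by luminescence 30 min after ONE-Glo addition; signal suppression marked inhibition of damage-induced ELG1 function.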
An asterisk follows results filed as active; i = inactive; ? = inconclusive; . = no result given; [ ] = another dose, or the depositor's remark. A selection: hits, their analogues and other compounds. The true share with any hit is near 19%. Unless noted, the call rests on the fitted dose curve; in most records, active means well fitted curve in the direction sought with a large enough effect; inconclusive means small, poorly fitted or top-dose-only effect, or another doubt; inactive means no such curve, though single readings can be large; an effect the other way counts as inactive or inconclusive. On the % scale 0 is the no-effect control and ±100 the full control effect.

SMILES	Giardia kill	TDP1 cell noCPT	TDP1 cell CPT	TDP1 block	IL1B secr inh	ELG1 repair inh
Cc1ccccc1-n1ccnc1SCC(=O)NCc1ccco1	1.2	4.4%	-19.7%	-5.7%	-7.3	4.6%
COc1ccc(-n2c(C)cc(C(=O)Cn3nc(C(=O)O)c4ccccc4c3=O)c2C)cc1	13.0	16.4µM*	?	-6.7%	0.0	-15.9%
COc1cc(OC)cc(-c2nc3ccccc3c(=O)n2OC(=O)c2ccccc2C)c1	6.2	-25.6%	?	1.1%	-61.2*	?
NC(=O)c1ccccc1OCC(=O)N1CCc2ccccc2C1	-18.2	13µM*	?	-0.1%[0.0935 µM]	10.5	-2.0%
COc1ccccc1C(=O)Nc1ccccc1SC(=O)c1ccccc1OC	6.8	2.59µM*	2.59µM*	.	-2.9	?
NS(=O)(=O)c1ccc(NC(=O)c2cc(-c3cc(Cl)ccc3O)n[nH]2)cc1	-2.2	?	-6.7%	.	-28.8	5.17µM*
CCCCOc1ccc(C(=O)N2CCN(CCc3ccccn3)CC2)cc1	.	-22.8%	-20.1%	3.6%	.	.
COc1cc([N+](=O)[O-])ccc1NC(=O)Nn1cnnc1	24.8	23.4%	0.7%	2.6%	0.0	-0.3%
CC(=O)Nc1cccc(-c2ccnc3c2CC(C)(C(=O)NCc2ccc(N(C)C)cc2)O3)c1 (stereo not given)	.	2.91µM*	3.26µM*	.	9.1	.
CCCCOc1ccc(C(=O)N2CCN(CC(=O)Nc3ccc(C)cc3)CC2)cc1OC	19.4	?	?	10.4%	0.9	3.6%
Cc1ccc(S(=O)(=O)N(C)CC(=O)Oc2ccc(-c3nnco3)cc2)cc1	7.4	-11.5%	-2.6%	3.7%	-3.2	?
CCCCCn1c(C(Cc2ccccc2)NC(C)=O)nc2ccccc21 (stereo not given)	-10.0	25.9µM*	?	5.4%	-13.5	0.7%
CC1(C(=O)NCc2cccc(Cl)c2)Cc2c(-c3cccc(C(N)=O)c3)ccnc2O1 (stereo not given)	.	?	?	.	73.0	.
CCCC(=O)Nc1nnc(S(=O)(=O)N(C)Cc2ccc(Cl)cc2)s1	.	-7.9%	-18.8%	0.0%	.	.
CC1CCC(C(C)C)C(OC(=O)COC(=O)c2ccc(N)cc2)C1 (stereo not given)	-0.3	?	?	1.9%	0.0	-1.6%
C[C@]12c3[nH]c4cc(-c5ccco5)ccc4c3CCN1C(=O)[C@@H](CC(=O)NCCC1=CCCCC1)C[C@@H]2C(=O)N1CCOCC1	33.7	20.6µM*	16.4µM*	6.1%[56.1 µM]	0.0	-12.5%
CCCCCc1c(-c2cccc(Cl)c2)ncn1CCc1ccccc1OC	.	23.1µM*	23.1µM*	.	0.0	.
CC(=O)Nc1ccc(OCC(O)Cn2c3ccccc3c3ccccc32)c(C)c1 (stereo not given)	-13.5	18.4µM*	?	7.5%	-59.9*	?
C[C@@H]1C(=O)OC[C@H]1NC(=O)OCc1ccccc1	-3.7	16.2%	6.7%	-0.2%	19.2	5.2%
O=C(CCC(=O)N1CC2CCCN2c2ccccc21)NCc1cccc(Cl)c1 (stereo not given)	.	7.31µM*	14.6µM*	11.0%	.	.
COc1cc(NC(=O)c2cc(Cl)ccc2Cl)ccc1-c1cc2ccccc2oc1=O	-5.4	-27.9%	?	1.0%	-15.0	?
O=S(=O)(Nc1nc2ccccc2s1)c1cnc(Cl)c(Br)c1	-6.9	?	23.1µM*	3.8%	15.3	?
O=C(NCc1ccc(F)cc1)n1cc(P(=S)(c2ccccc2)c2ccccc2)c2ccccc21	.	.	.	-0.4%	.	.
CC1CCC(NC(=O)CN2C(=O)c3ccccc3S2(=O)=O)CC1 (stereo not given)	2.5	2.8%	1.6%	0.6%	-8.6	?
CCOC(=O)[C@]12Cc3c(cc(OC)c(OC)c3OC)[C@H]1N(C1CCCCC1)C(=O)c1cc(OC)ccc12	.	9.2µM*	9.2µM*	.	-118.4*	.
SMILES	Giardia kill	TDP1 cell noCPT	TDP1 cell CPT	TDP1 block	IL1B secr inh	ELG1 repair inh
CN(C)c1ccc(NC2=C(Cl)C(=O)c3ccccc3C2=O)cc1	-2.2	11.6µM*	20.6µM*	13.5%	-99.6*	?
Cc1cc(-n2cnnn2)cc(C)c1S(=O)(=O)N(C)c1ccccc1	0.1	?	?	4.9%	-25.9	0.0%
O=C(NC1CCCc2ccccc21)N[C@@H](Cc1ccccc1)C(=O)O (stereo not given in full)	-5.2	3.5%	8.3%	.	53.1	24.4%
O=c1c(Cl)c(N2CCN(c3ccccc3)CC2)cnn1C12CC3CC(CC(C3)C1)C2	9.4	23.1µM*	25.9µM*	-2.7%	5.8	-1.9%
C=CCNC(=S)N/N=C(\C)c1ccccn1	-5.5	0.0184µM*	0.0103µM*	9.8%	-11.9	0.184µM*
CC(C)(C)c1ccc(CN2CCN(C(c3ccccc3)c3ccc(Cl)cc3)CC2)cc1 (stereo not given)	.	23.7µM*	13.3µM*	.	.	.
COc1ccccc1OCC(=O)N/N=C/c1cccc2cccnc12	17.4	20.6µM*	?	2.5%	i	-16.1%
COc1ccc(S(=O)(=O)N2CCN(C(=O)NCc3ccc(OC)c(OC)c3)CC2)cc1	-7.1	-11.6%	-22.6%	-0.2%	1.3	3.9%
COc1ccc(CN2CCN(C(=O)CC(C)C)CC2)cc1	5.6	-5.2%	0.2%	.	14.0	-16.0%
C[C@@H]1CN([C@H](C)CO)C(=O)CCCn2nncc2CO[C@@H]1CN(C)C(=O)c1ccc(N2CCN(C)CC2)cc1	.	-7.6%	-15.8%	.	-0.1	.
Cc1cccc(/C=N/NC(=O)c2cc(-c3cccnc3)nc3ccccc23)c1	13.4	-2.7%	-0.4%	-0.6%	46.7	3.9%
CCN(CC)C(=O)c1[nH]cnc1C(=O)NCc1ccc(CNC(=O)OC(C)(C)C)cc1	-7.8	-19.5%	?	-0.3%	15.5	-6.7%
C=CCC[C@@H](Cc1ccc(F)cc1)C(=O)OCCNC(=O)[C@@H](CC=C)CC(=O)N[C@@H](CO)Cc1ccccc1	29.8	-26.3%	?	-0.4%	-19.2	-4.9%
COC(=O)[C@H](CO)N1C(=O)[C@@H]2[C@H](C1=O)C1C=C[C@H]2C1	16.7	1.3%	21.2%	.	20.6	.
C/C=C/c1ccc(OCC(=O)Nc2ccc(OC)c(OC)c2)c(OC)c1	7.9	23.1µM*	16.4µM*	0.0%	-25.0	16.4µM*
CCCNC(=O)COC(=O)c1cccnc1Nc1ccccc1F	3.9	16.4µM*	-27.5%	8.1%	-9.4	13.4%
COc1cc(-c2cnc3c(NC(C)=O)cc(-c4ccccc4CN(C)C)cn23)cc(OC)c1OC	.	18.4µM*	23.1µM*	.	63.4	.
CN(C)c1ccc(-c2ccnc3c2CC(C)(C(=O)NCc2ccncc2)O3)cc1 (stereo not given)	.	?	?	.	2.9	.
Cc1ccc(C)c(N2CCN(C(=O)c3ccc(Cn4c(=O)[nH]c5ccccc5c4=O)cc3)CC2)c1	-18.3	?	?	8.8%	-15.9	?
COC(=O)CCC(=O)OC1(C)C(=O)C2=CN(c3ccccc3)C(c3ccc(OC)cc3)=CC2=C(Br)C1=O (stereo not given)	11.7	?	?	-1.6%[21 µM]	20.3	.
